The whole screen tested about 2,300 compounds, of which about 2,000 (87%) were called active. The set was probably picked from earlier hits. Not all results are given here. Values without a mark were called inactive. Cut-off read from the data, not from the text of the source: active = activation above about 49%; inactive = the rest.

The assay deals with Aryl hydrocarbon receptor (Homo sapiens) (UniProt P35869). In words: activators of human aryl hydrocarbon receptor reporter – cell-based, luminescence, luciferase reporter, confirmation (AID 2845).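 Note: HepG2 hepatoma cells carrying a DRE-driven firefly luciferase reporter; 0% = vehicle wells and 100% = reference agonist wells.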 The settings on record: human cells, AHR-responsive luciferase reporter, at 9 µM, hits give high values.
Chain of Aryl hydrocarbon receptor (Homo sapiens) (P35869 whole entry, looked up): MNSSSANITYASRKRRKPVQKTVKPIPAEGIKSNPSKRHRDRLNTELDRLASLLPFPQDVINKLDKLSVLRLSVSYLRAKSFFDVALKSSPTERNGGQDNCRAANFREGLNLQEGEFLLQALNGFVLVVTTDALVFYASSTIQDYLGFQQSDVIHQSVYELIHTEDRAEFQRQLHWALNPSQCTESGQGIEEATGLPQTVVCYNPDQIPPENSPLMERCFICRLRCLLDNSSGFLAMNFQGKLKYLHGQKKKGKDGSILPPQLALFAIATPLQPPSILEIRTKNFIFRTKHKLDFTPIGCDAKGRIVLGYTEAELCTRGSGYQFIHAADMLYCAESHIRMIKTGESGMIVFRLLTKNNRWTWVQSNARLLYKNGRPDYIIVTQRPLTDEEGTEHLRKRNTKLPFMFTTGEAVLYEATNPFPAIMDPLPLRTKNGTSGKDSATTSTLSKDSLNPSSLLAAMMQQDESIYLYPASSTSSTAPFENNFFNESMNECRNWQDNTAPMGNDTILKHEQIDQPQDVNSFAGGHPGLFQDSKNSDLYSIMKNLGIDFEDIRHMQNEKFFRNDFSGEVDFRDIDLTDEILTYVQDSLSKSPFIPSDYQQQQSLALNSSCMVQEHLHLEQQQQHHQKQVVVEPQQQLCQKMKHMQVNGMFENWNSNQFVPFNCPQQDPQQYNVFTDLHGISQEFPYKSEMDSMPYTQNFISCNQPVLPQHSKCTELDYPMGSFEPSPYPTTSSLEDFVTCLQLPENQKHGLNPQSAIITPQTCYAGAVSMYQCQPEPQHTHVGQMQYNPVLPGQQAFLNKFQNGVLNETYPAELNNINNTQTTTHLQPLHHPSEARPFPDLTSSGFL
As for `CCOC(=O)N1CCN(C(=O)c2cc3c(-c4ccc(Cl)cc4)nn(C)c3s2)CC1`, the activation is 85.9% (active). With `COc1ccc(OC)c(-c2csc(-c3cccs3)n2)c1` the figure was 94.4% (active); with `Brc1ccc(-c2noc(-c3ccccc3)n2)o1`, 162% (active); with `O=C(Nc1ccc(-c2csc(Nc3cccc(C(F)(F)F)c3)n2)cc1)c1cccc(C(F)(F)F)c1`, 4.55%. With `NC(=O)Nc1ccccc1C(=O)NCCc1ccccc1` the figure was 106% (active); with `COc1ccc(Nc2nc(-c3ccccc3)cs2)cc1`, 91.2% (active); with `CCOc1ccccc1NC(=O)c1cccnc1`, 121% (active). The value for `C/C(=N/NC(=S)Nc1ccccc1)c1ccc2c(c1)OCO2` was 16%.

With `CC(C)n1ncc2c(C(=O)Nc3ccc(CC#N)cc3)cc(C3CC3)nc21`, the activation is 25.4%. With `COc1cc(/C=N/N=C(\N)c2nonc2N)cc(OC)c1OC` the figure was 101% (active). The value for `Cn1c(SCC(=O)c2ccccc2)ncc(C(=O)Nc2ccc(F)cc2)c1=O` was 120% (active). As to `c1cnc(N2CCN(c3ccc4ccccc4n3)CC2)nc1`, the activation was 96.5% (active).

As for `O=C(CSc1ccccn1)Nc1nc2c(ccc3ccccc32)s1`, the activation is 130% (active). With `NS(=O)(=O)c1ccc(-c2ccc(/C=C3\SC(=O)NC3=O)o2)cc1` the figure was 116% (active). With `CNC(=O)c1ccc2nc(NC(C)=O)sc2c1` the figure was 22.7%; with `O=C(Nc1ccc(C(F)(F)F)cc1)c1cccc(-n2cnnn2)c1`, 106% (active); with `O=C(Nc1ccc(Cl)cn1)c1cnn2cccnc12`, 179% (active). With `COc1ccc(Cl)cc1C(=O)Nc1ccc(N(C)C(C)=O)cc1` the figure was 78.6% (active).

For `COc1ccc(Nc2nnc(C)c3ccccc23)cc1`, the activation is 82.5% (active). The value for `COc1cc2ccccc2cc1C(=O)Nc1ccc(N2CCOCC2)cc1` was 118% (active); that for `Cc1noc(C)c1/C=N/Nc1ccc2ccccc2n1` was 176% (active); that for `O=C(Cn1c(NCCO)nc2ccccc21)c1ccc(Cl)cc1Cl` was 115% (active). On to `Cc1ccc(NC(=O)Nc2cccnc2)cc1`, for which the activation was 67.7% (active). On to `CCOC(=O)c1ccc2[nH]c3c(c2c1)CCCC3NC=O` (stereo not given), for which the activation was 89.1% (active). The value for `O=C(Nn1c(-c2ccc(Cl)cc2)nc2ccccc2c1=O)c1cccnc1Cl` was 28.5%; that for `COc1cccc(-n2c(SCC(=O)NC3CCCCC3)nc3n[nH]c(C)c3c2=N)c1` was 83.7% (active).

As to `C/C(=N\NC(=O)c1cccnc1)c1ccc(-n2ccnc2)cc1`, the activation was 86.3% (active). The value for `CC1Cc2ccccc2N1C(=O)CSc1nnc(C2CC2)n1C` (stereo not given) was 47.2% (active).

On to `CC(C)C(=O)Nc1c(C(=O)c2ccc(F)cc2)oc2ccccc12`, for which the activation is 84.4% (active). With `C(=N\Nc1ccc2ccccc2n1)/c1ccc2c(c1)OCO2` the figure was -10.8%.

For the origin of these results see PubChem BioAssay AID2845 (The Scripps Research Institute Molecular Screening Center, 2010).
